We go through 13 compounds from PubChem BioAssay (EPA / NIEHS).

Records with an inconclusive call do not appear. Calls of active or inactive are those of the source. The calls were made as follows, unless noted: active = hit-call score of the fitted dose curve at least 0.9, where 1 is the maximum; inconclusive = response in the unintended direction; inactive = score below 0.9.

Assay [1] can be described thus: Tanguay_ZF_120hpf_OTIC_legacy: (Legacy) Oregon State University Tanguay Lab 120 Hour Post-fertilization zebrafish Assay for Otic Vesicle Malformation (AID 2283639). In short, it runs like this:
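Otic vesicle malformation is read as a yes/no morphology call at 120 hpf. Exposure is static at 28C with 0.64% (vol/vol) DMSO; embryos that die are excluded from non-mortality endpoints.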

Assay [2] can be described thus: Tanguay_ZF_120hpf_SOMI_legacy: (Legacy) Oregon State University Tanguay Lab 120 Hour Post-fertilization zebrafish Assay for Somite Malformation (AID 2283647). Summed up:
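Dechorionated Tropical 5D wild-type zebrafish embryos, one per well from 6 hpf, statically exposed at 28C to 120 hpf in 0.64% DMSO; somite malformation scored present/absent by brightfield; trimethyltin 5 uM positive control; dead embryos not scored.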

Assay [3] is described as follows: Tanguay_ZF_120hpf_CFIN_legacy: (Legacy) Oregon State University Tanguay Lab 120 Hour Post-fertilization zebrafish Assay for Caudal Fin Malformation (AID 2283649). Summed up: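 Dechorionated Tropical 5D wild-type embryos, one per well from 6 hpf, static exposure to 120 hpf at 28C in 0.64% DMSO. Caudal fin malformation scored by brightfield as present/absent; not scored in dead embryos.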

Assay [4] can be described thus: Tanguay_ZF_120hpf_CIRC_legacy: (Legacy) Oregon State University Tanguay Lab 120 Hour Post-fertilization zebrafish Assay for Circulatory Malformation (AID 2283651). Summed up:
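Using wild-type Tropical 5D zebrafish, we exposed dechorionated embryos from 6 to 120 hpf in embryo medium with 0.64% DMSO. Circulatory defects were scored as present or absent; 5uM trimethyltin chloride served as positive control.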

Assay [5] is described as follows: Tanguay_ZF_120hpf_SWIM_legacy: (Legacy) Oregon State University Tanguay Lab 120 Hour Post-fertilization zebrafish Assay for Swim Bladder Malformation (AID 2283654).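 Also: swim bladder malformation in each larva scored yes or no under brightfield.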 In short, it runs like this:
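Dechorionated wild-type Tropical 5D zebrafish embryos, one per well from 6 hpf, were statically exposed at 28C until 120 hpf in 0.64% DMSO. Swim bladder malformation scored as present/absent by brightfield microscopy; not scored in dead larvae.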

A short description of assay [6]: Tanguay_ZF_120hpf_TRUN_legacy: (Legacy) Oregon State University Tanguay Lab 120 Hour Post-fertilization zebrafish Assay for Truncated Body (AID 2283655). Summed up:
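Dechorionated Tropical 5D wild-type embryos placed singly from 6 hpf and statically exposed to 120 hpf at 28C, final DMSO 0.64%. Truncated body scored as present/absent by brightfield; not scored in dead embryos.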

Assay [7] is described as follows: Tanguay_ZF_120hpf_NC_legacy: (Legacy) Oregon State University Tanguay Lab 120 Hour Post-fertilization zebrafish Assay for Notochord and Tail Malformation (AID 2283656). In short, it runs like this: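 Dechorionated 5D zebrafish, 1/well from 6 hpf; static exposure to 120 hpf, 28C, sealed, dark; final DMSO 0.64% v/v. NC scored binary (present/absent); dead embryos not scored. Fit vs DMSO baseline, gain direction.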

Assay [8] in a line: Tanguay_ZF_120hpf_TR_legacy: (Legacy) Oregon State University Tanguay Lab 120 Hour Post-fertilization zebrafish Assay for Touch Response (AID 2283667). Summed up: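 Tropical 5D wild-type zebrafish embryos statically exposed to 120 hpf at 28°C, sealed and dark-covered, 0.64% DMSO final; touch response scored as present/absent by brightfield microscopy at 120 hpf. Trimethyltin chloride 5 uM positive control; dead embryos not scored.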

Assay [9] can be described thus: Tanguay_ZF_120hpf_JAW_legacy: (Legacy) Oregon State University Tanguay Lab 120 Hour Post-fertilization zebrafish Assay for Jaw Malformation (AID 2283638). In short, it runs like this:
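Dechorionated Tropical 5D wild-type zebrafish embryos, one per well, exposed statically from 6 hpf to 120 hpf at 28C in 0.64% DMSO. Jaw malformation was scored by brightfield microscopy as present or absent. It was not scored in dead embryos.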

Assay [10] is described as follows: Tanguay_ZF_120hpf_PFIN_legacy: (Legacy) Oregon State University Tanguay Lab 120 Hour Post-fertilization zebrafish Assay for Pectoral Fin Malformation (AID 2283648).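 Also: each larva judged yes or no for fin defect by brightfield with dead larvae skipped.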 Summed up:
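Dechorionated Tropical 5D wild-type zebrafish embryos, one per well, statically exposed from 6 to 120 hpf at 28C with 0.64% DMSO final. Pectoral fin malformation scored present/absent by brightfield at 120 hpf; not scored in dead embryos.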

Assay [11] can be described thus: Tanguay_ZF_120hpf_PIG_legacy: (Legacy) Oregon State University Tanguay Lab 120 Hour Post-fertilization zebrafish Assay for Pigmentation Malformation (AID 2283650). In short, it runs like this: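 Dechorionated Tropical 5D wild-type embryos, one per well from 6 hpf, statically exposed at 28C in the dark until 120 hpf, 0.64% DMSO final. Pigmentation scored present/absent by brightfield microscopy; dead embryos not scored; fitted versus DMSO.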

A short description of assay [12]: CCTE_Padilla_ZF_144hpf_TERATOSCORE: (Legacy) CCTE's 144 Hour Post-fertilization zebrafish Assay Teratoscore, Padilla Lab (AID 2283679; active = hit-call score of the fitted dose curve at least 0.9, where 1 is the maximum; inactive = score below 0.9;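 as to AC50: zebrafish embryos with chorions exposed by immersion from 6-8 hpf to 5 dpf with daily renewal; teratogenicity score from eye scoring of death hatching and malformations at 144 hpf; higher score means more developmental defects relative to DMSO baseline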). In short, it runs like this: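 Larvae scored by eye at 144 hpf for death, hatching and malformations after a day in clean Hanks'. Before that, daily-renewed exposure at 80 uM (0.4% DMSO, 26C) from roughly 6-8 hpf through 5 dpf, 4 embryos per chemical.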

The subject of assay [13] is Thyroperoxidase (TPO), gene 54314. The experiment in a line: CCTE_Simmons_AUR_rTPO: CCTE's Amplex UltraRed Assay for Thyroperoxidase (TPO) Inhibition, Simmons Lab (AID 2283662).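 Also: potency for loss of signal meaning inhibition of peroxidase activity.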 Summed up: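 Rat thyroid microsomes (5 ug protein) were incubated with test compound (8 concentrations, 5 nM–87.5 uM final, 0.5% DMSO), 25 uM Amplex UltraRed and 300 uM H2O2 in 200 mM phosphate buffer for 30 min at 37C in the dark; fluorescence read at 544/590 nm.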

A short description of assay [14]: CCTE_Simmons_CellTiterGLO_HEK293T: Viability Assessment in CCTE's Assays for Thyroperoxidase (TPO) Inhibition, Simmons Lab (AID 2283665).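 As to AC50: cells exposed to compound for 24 h before readout; actives reduce ATP signal below DMSO vehicle meaning cytotoxicity.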 In short, it runs like this:
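Cytotoxicity counter-screen: human HEK293T cells in low-serum (1% FBS) medium receive test chemical, 5 nM to 87.5 uM final, for 24 h; ATP is quantified by luciferase luminescence.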
For orientation: ATP-based viability assays read luminescence as a measure of living cells.

Assay [15] can be described thus: STM_H9_OrnithineISnorm_perc: Stemina devTOX quickPredict H9 human embryonic stem cell (hESC)-based Assay for Ornithine (ORN) Metabolite Biomarker, Normalized (AID 2283712; active = hit-call score of the fitted dose curve at least 0.9, where 1 is the maximum; inactive = score below 0.9;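 also: ornithine released into spent medium during last day measured by mass spectrometry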). In short, it runs like this:
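Cells: undifferentiated H9 hESC. Dosing: 72 h, media replaced every 24 h. Sample: final 24-h conditioned media, 40% acetonitrile. Read: UPLC-HRMS ornithine area vs 13C standard, % DMSO control.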

`CCN(CC)c1ccccc1`: the call in assay [1], in [2], in [3], in [4], in [5] and in [6] was inactive. For the same compound, the result in [7] and in assay [8] was inactive.

As to `CC(Cl)(Cl)C(=O)O`, the outcome in assay [9], in assay [2], in assay [10], in [3], in assay [11] and in [4] was inactive. The result in assay [5], in assay [6], in [7] and in assay [8] was inactive.

For `CCCN(CCC)c1c([N+](=O)[O-])cc(C(C)C)cc1[N+](=O)[O-]`, the result in [2], in assay [10], in [3], in [5], in assay [6] and in [7] was inactive. Further, the result in assay [8] was inactive. The AC50 in assay [12] was 16.2 µM (active).

Turning to `O=S1(=O)OCC2C(CO1)C1(Cl)C(Cl)=C(Cl)C2(Cl)C1(Cl)Cl` (configuration not stated), the concentration at half-maximal activity (AC50) in [13] was 2.41 µM (active); in [14] it was 28.5 µM (active).

On to `Cc1ccc(N)cc1N`, for which the outcome in assay [1], in [2], in assay [11], in assay [4], in [5] and in assay [6] was inactive. Moreover, the outcome in assay [7], in assay [14] and in [8] was inactive. The values for the AC50 in [13] and in assay [15] were 9.92 µM (active) and 89.7 µM (active), respectively.

As to `CCNc1nc(Cl)nc(NC(C)(C)C)n1`, the outcome in assay [1], in [2], in assay [10], in assay [3], in assay [11] and in assay [4] was inactive. Further, the compound was called inactive in assay [5], in assay [6], in assay [7], in [8] and in assay [12].

Consider `ClC(Cl)c1ccccc1`, for which the compound was classed as inactive in assay [9], in assay [1], in assay [10], in assay [3], in assay [11] and in assay [4]. In addition, the result in assay [5], in assay [6], in assay [7] and in assay [8] was inactive. In addition, the AC50 in assay [12] was 14.7 µM (active).

For `CCOC(=O)c1ccccc1C(=O)OCC`, the compound was classed as inactive in assay [9], in [2], in assay [10], in [3], in [11] and in [4]. In addition, the compound was classed as inactive in [5], in assay [6], in assay [8] and in [15].

For the compound `CC(C)(C)c1ccc(O)cc1`, the compound was classed as inactive in [9], in assay [2], in assay [10], in assay [3], in [4] and in assay [5]. The call in [6], in assay [7] and in assay [8] was inactive. Also, the AC50 was 25.2 µM (active) in assay [11], 2.73 µM (active) in assay [13], 57.4 µM (active) in assay [14] and 57.8 µM (active) in assay [12].

On to `CCCCC(CC)COP(=O)(Oc1ccccc1)Oc1ccccc1` (configuration not stated), for which, in assay [15], the outcome was inactive.

`CN(C)C(=O)Cl`: the call in assay [9], in [1], in [3], in assay [11], in assay [4] and in assay [6] was inactive. Further, the compound was called inactive in assay [7] and in assay [8].

As for `CCCCN(CCCC)N=O`, the compound was called inactive in assay [9], in assay [2], in assay [10], in assay [3], in assay [5] and in assay [6]. Further, in [8], the compound was called inactive.

For the compound `Nc1cc2c3c(c1)C(c1ccccc1)=N[C@@H](NC(=O)c1cccnc1)C(=O)N3CC2`, the compound was classed as inactive in [9], in assay [2], in assay [10], in assay [3], in [11] and in assay [4]. Besides, the result in [5], in [6], in assay [7], in assay [14] and in assay [8] was inactive. Besides, in assay [13], the AC50 is 23.1 µM (active).

In general, AC50 refers to the concentration giving half of the maximal activity seen.
